From PubChem
RGS4 inhibitor – human RGS4 inhibition. P49798. Potency, µM (top dose mostly 114 µM), hits mostly inhibitors. Transcreener GDP fluorescence polarization, RGS4-accelerated GTP hydrolysis. AID 504845. actives 0.039% (n = 390,000); further: nearly all actives have a fitted effect of over 75% in size
Target sequence (P49798 whole entry, looked up): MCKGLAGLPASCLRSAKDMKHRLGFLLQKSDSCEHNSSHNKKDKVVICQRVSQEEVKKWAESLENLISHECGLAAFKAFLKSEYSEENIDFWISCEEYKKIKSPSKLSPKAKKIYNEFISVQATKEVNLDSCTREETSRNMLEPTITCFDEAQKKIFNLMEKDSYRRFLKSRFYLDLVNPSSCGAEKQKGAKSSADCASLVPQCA
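MLSMR compounds (23 nl, pin-transferred) preincubated 10 min at room temperature with a 500nM (2x) first reagent, then RGS4 at 900nM (2x) plus Transcreener GDP mix added; fluorescence polarization (620/688 nm) read before and after 90 min at 30 °C.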
EPAC2 ag – EPAC2 (human) agonism; Q8WZA2; EPAC2 activation, biochemical qHTS; response scale: 100% = 6.5 mM cAMP response; Potency, µM (doses to about 154 µM), usual class: activators; actives 0.079% (n = 360,000); AID 720711; further: nearly all actives have a fitted effect of over 50% in size
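EPAC2 (100 nM) mixed with Rap1B loaded with BODIPY-GDP (250 nM) plus 50 uM unlabeled GDP; compounds pinned in, 5 min RT, then read every 5 min for 30 min (ex 480, em 540 nm). Normalized to cAMP control.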
BRCA1 expr act – BRCA1 expression activation | AID 624202 | MCF7-BRCA1-FFLuc reporter, luminescence, 48 h; response scale: scaled: vehicle 0%, 10 µM genistein 100% | Potency, µM (titrated, usually from 46.1 µM), actives largely listed as activators | actives 1.1% (n = 380,000); further: nearly all actives have a fitted effect of over 80% in size
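First, MCF7-BRCA1-FFLuc cells (2000/well) attach for 2 h; next, compounds are pin-added and incubated 48 h at 37 °C; finally, luciferase reagent is added and luminescence read after 15 min.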
EPAC1 antag – antagonists of human EPAC1; AID 720709; Potency, µM (titrated, usually from 115 µM), usual class: inhibitors; O95398; actives 0.14% (n = 360,000); EPAC1 GEF assay, Rap1b-BODIPY-GDP exchange fluorescence; further: nearly all actives have a fitted effect of over 50% in size
EPAC2 antagonist – blocks human EPAC2 exchange factor; Potency, µM (highest dose often 114 µM), usual class: inhibitors; EPAC2 GEF exchange of Rap1B-BODIPY-GDP, fluorescence; Q8WZA2; actives 0.18% (n = 360,000); further: nearly all actives have a fitted effect of over 45% in size
EPAC1 agonist – activates human EPAC1 exchange factor | O95398 | actives 0.073% (n = 360,000) | EPAC1 agonist qHTS, biochemical assay; response scale: 100% = response to 6.5 mM cAMP | AID 720707 | Potency, µM (highest dose often 154 µM), most hits filed as activators; further: nearly all actives have a fitted effect of over 60% in size
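Nucleotide exchange assay: 100 nM EPAC1 with 250 nM Rap1B loaded with BODIPY-GDP and 50 uM GDP, room temperature. Fluorescence (480/540 nm) read every 5 min for 30 min; signal change normalized to 6.5 mM cAMP as full agonist.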
Each line names hits and unclear results; the compound was inactive in the other large screens. Hits are enriched below; roughly 1.3% of the tested compounds scored in any of these assays. The call rests on the fitted dose curve; in most records, active means well fitted curve in the direction sought with a large enough effect; inconclusive means small, poorly fitted or top-dose-only effect, or another doubt; inactive means no such curve, though single readings can be large; an effect the other way counts as inactive or inconclusive.

COc1cccc(NC(=O)Nc2ccc3nc(C)c(C)nc3c2)c1	BRCA1 expr act inconclusive
Nc1c(C(=O)NCC2CCCO2)sc2nc3c(c(-c4ccco4)c12)CC/C3=C\c1ccco1 (configuration not stated)	EPAC1 antag 20µM
COc1cccc(-c2ccc(-c3noc(-c4ccccc4F)n3)c(OC)n2)c1	BRCA1 expr act 10µM
CS(=O)(=O)N(CC(=O)N1CCCCCC1)c1cccc(Br)c1	none
CCOC(=O)/C=C/C(=O)Nc1ccc(-c2nnc3n2CCCCC3)cc1	none
CCCN(CCC)C(=O)c1c2c(nc3ccccc13)C(=O)N(C1CCCCC1)C2	none (no result: EPAC2 ag, BRCA1 expr act, EPAC1 antag, EPAC2 antagonist, EPAC1 agonist)
Cc1ccnc(Nc2nc(-c3c(C)nc4sccn34)cs2)c1	none
CC(C)(C)n1ncc2c(=O)n(CC(=O)c3ccccc3)cnc21	BRCA1 expr act 13µM
C/C(=N/NC(=O)c1ccncc1)c1cc2ccc(O)cc2oc1=O	EPAC2 ag 89µM, EPAC1 agonist 100µM
Nc1ncc(Br)cc1S(=O)(=O)Nc1cc(C(F)(F)F)cc(C(F)(F)F)c1	EPAC1 antag inconclusive, EPAC2 antagonist 15.8µM
Cc1ccc(Oc2nc(-c3ccccc3)ncc2S(=O)(=O)c2ccc(C)cc2)cc1	none
COc1cccc(/C=N/Nc2nc3ccccc3n3cnnc23)c1O	none
COc1c(C)cccc1C(=O)Nc1ccc(CN2CCOCC2)cc1	BRCA1 expr act 2.5µM
O=C(NCCN1CCN(c2cccc(Cl)c2)CC1)Nc1ccccc1	none
c1ccc2c(c1)Nc1cc3ccccc3cc1S2	BRCA1 expr act 7.1µM
Cc1ccc(NC(=O)CSc2nc3ccccc3c(=O)n2CCC(=O)NC2CCCCC2)cc1C	none (no result: EPAC2 ag, BRCA1 expr act, EPAC1 antag, EPAC2 antagonist, EPAC1 agonist)
O=c1nc2s/c(=C\c3ccc(-c4ccccc4[N+](=O)[O-])o3)c(=O)n2nc1-c1ccccc1	EPAC2 ag 71µM, EPAC1 agonist 112µM
O=[N+]([O-])c1cccc(/C=N\N2CCN(Cc3ccccc3Cl)CC2)c1	none
CC(C)c1cc(C(=O)Nc2cc(Cl)ccc2O)no1	BRCA1 expr act inconclusive
c1ccc(CSc2nnc(-c3cccs3)o2)cc1	BRCA1 expr act inconclusive
Cc1oc2ccc(OCc3cccc(Cl)c3)cc2c1C(=O)O	none
CCCc1c(O)nc(SC2CC(=O)N(c3ccc(C)c(Cl)c3)C2=O)[nH]c1=O (configuration not stated)	none
Cc1ccc(/C=N/Nc2ccc(C(=O)O)cc2)s1	BRCA1 expr act inconclusive
NCc1cn(Cc2ccccc2)nc1-c1ccccc1	none (no result: EPAC2 ag, EPAC1 antag, EPAC2 antagonist, EPAC1 agonist)
COc1cc2c(cc1[N+](=O)[O-])-c1ccccc1C2	none
CC(C)n1nnnc1SCC(=O)NCCc1ccccc1	none
CCOC(=O)C1(CCOC)CCN(Cc2nc(-c3cccs3)oc2C)CC1	none
Nc1ccc(-c2nnc(-c3ccc(N)cc3)o2)cc1	BRCA1 expr act 5.62µM
Cc1ccc2nc(SCC(=O)Nc3ccc4c(c3)OCCO4)[nH]c2c1	none
CCOc1ccc(N(C)S(=O)(=O)c2ccc3c(c2)CCCN3C(C)=O)cc1	none (no result: EPAC2 ag, BRCA1 expr act, EPAC1 antag, EPAC2 antagonist, EPAC1 agonist)
NC(c1csc(Nc2cc(Oc3ccccc3)ncn2)n1)C1CCCCC1 (configuration not stated)	none (no result: RGS4 inhibitor)
O=C(C1CCN(Cc2nc(-c3ccc(Cl)cc3)no2)CC1)N1CCOCC1	none
CCOC(=O)c1ccc(NC(=S)N2CCN(C)CC2)cc1	none
CCCCC(=O)N1C/C=C\C(c2ccc(OC)cc2)N(Cc2ccc(F)cc2)C(=O)[C@H]1Cc1ccccc1 (some centres not stated)	none
COc1ccccc1N(CC(=O)Nc1cc(C)on1)S(=O)(=O)c1ccc(Cl)cc1	EPAC2 ag 3.98µM
Clc1ccc(-c2noc(CN3CCOCC3)n2)cc1	BRCA1 expr act 7.94µM
CN(C)c1ccc(/C=C/C(=O)c2ccccc2O)cc1	BRCA1 expr act 3.2µM
Cc1cc(NC(=O)c2ccc(Cl)cc2)no1	BRCA1 expr act 3.98µM
C/C=C/c1ccc(OCC(=O)OCc2csc(Nc3ccc(C)cc3)n2)c(OC)c1	BRCA1 expr act 11µM
